TGFb SMAD3 inh = TGF-b pathway inhibition; Potency, µM (top dose mostly 46.1 µM), inactives show at the highest dose activity, negative = inhibition, hits mostly inhibitors; HepG2 CAGA-GFP TGF-b/SMAD3 reporter, GFP fluorescence, 18 h; TGF-beta stimulated, 500 pg/mL final; hit rate 1.2% among 410,000; also: potency is read from the fitted curve at half-maximal effect; % is scaled to controls: 0 for no effect and ±100 for the full control effect; nearly all actives have a fitted effect of over 65% in size
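GFP signal (ex488/em500-530) from TGF-beta-stimulated HEPG2 CAGA-GFP cells, 500 pg/mL final, 18 h at 37 degrees C in DMEM plus 1% FBS, normalized to unstimulated and DMSO-stimulated controls.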
TDP1 cell noCPT = qHTS for Inhibitors of human tyrosyl-DNA phosphodiesterase 1 (TDP1): qHTS in cells in absence of CPT; DT40 Tdp1-/- hTDP1 cells, no CPT, ATP luminescence, 48 h; Potency, µM (top dose mostly 46.2 µM), without a hit: at the highest dose activity change, negative = growth inhibition, hits mostly inhibitors; hit rate 15% among 420,000; also: potency is read from the fitted curve at half-maximal effect; % is scaled to controls: 0 for no effect and ±100 for the full control effect; nearly all actives have a fitted effect of over 55% in size
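Cells were dispensed at 400 per well, compounds added by pin tool, plates incubated ≥48 hr at 37 °C, then CellTiter-Glo added for 30 min at room temperature before luminescence reading. Line: DT40 Tdp1-/- complemented with hTDP1; camptothecin omitted.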
TDP1 block = inhibitors of human tyrosyl-DNA phosphodiesterase TDP1 | Q9NUW8 | recombinant TDP1, AlphaScreen DNA substrate cleavage | Potency, µM (highest dose often 130 µM), without a hit: at the highest dose activity change, negative = inhibition, hits mostly inhibitors | hit rate 0.28% among 350,000; also: potency is read from the fitted curve at half-maximal effect; % is scaled to controls: 0 for no effect and ±100 for the full control effect; nearly all actives have a fitted effect of over 40% in size
Target sequence (Q9NUW8 whole entry, looked up): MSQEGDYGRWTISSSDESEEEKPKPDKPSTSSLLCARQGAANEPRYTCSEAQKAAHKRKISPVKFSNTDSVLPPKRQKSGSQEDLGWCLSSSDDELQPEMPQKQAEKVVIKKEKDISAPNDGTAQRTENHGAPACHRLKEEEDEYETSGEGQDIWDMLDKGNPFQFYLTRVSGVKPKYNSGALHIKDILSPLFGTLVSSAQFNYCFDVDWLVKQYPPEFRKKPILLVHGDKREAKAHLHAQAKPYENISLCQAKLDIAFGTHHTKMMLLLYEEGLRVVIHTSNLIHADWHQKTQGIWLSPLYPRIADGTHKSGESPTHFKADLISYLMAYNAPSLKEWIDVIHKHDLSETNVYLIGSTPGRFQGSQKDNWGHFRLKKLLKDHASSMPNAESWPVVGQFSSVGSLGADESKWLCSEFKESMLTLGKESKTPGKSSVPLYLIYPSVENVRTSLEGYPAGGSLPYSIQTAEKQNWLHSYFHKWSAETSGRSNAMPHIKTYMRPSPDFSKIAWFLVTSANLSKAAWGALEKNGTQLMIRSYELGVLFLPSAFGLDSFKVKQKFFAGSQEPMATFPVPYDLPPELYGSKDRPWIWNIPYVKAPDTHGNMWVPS
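Here, a 5' biotin and 3' phosphotyrosine-FITC DNA oligonucleotide reports Tdp1 activity: intact substrate bridges AlphaScreen beads, while cleavage leaves a 3' phosphate and drops signal. All incubations at room temperature.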
DT40 TDP1 CPT = DT40-hTDP1 cell growth loss with CPT; chicken DT40 Tdp1-/-;hTDP1 cells + 20 nM CPT, ATP luminescence, 48 h; Potency, µM (doses to about 46.2 µM), for the others: at the top dose activity change, negative = growth inhibition, hits mostly inhibitors; hit rate 12% among 420,000; AID 686979; also: potency is read from the fitted curve at half-maximal effect; % is scaled to controls: 0 for no effect and ±100 for the full control effect; nearly all actives have a fitted effect of over 55% in size
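Cell growth measured by CellTiter-Glo luminescence after a minimum 48 h, 37 C compound exposure with 20 nM CPT in Tdp1-knockout DT40 cells stably expressing hTDP1, seeded 400/well; qHTS titration format.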
HepG2 viability = HepG2 cytotoxicity, counter-screen for TGF-b inhibitors; HepG2 CAGA-GFP viability, ATP luminescence, 18 h; Potency, µM (series often up to 46.1 µM), for inactives: at the highest dose activity change, negative = cytotoxicity, actives largely listed as cytotoxic; AID 588856; hit rate 0.76% among 410,000; also: potency is read from the fitted curve at half-maximal effect
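CellTiter-Glo luminescence gave cytotoxicity after 18 hours at 37 degrees C. The cells were HepG2 CAGA-GFP in 1% FBS DMEM, stimulated with 500 pg/mL TGF-beta after compound addition. %Activity was normalised to no-cell wells (complete cell-killing) and DMSO (no toxicity), and curves were fitted and classified.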
IL1B secr inh = blocks inflammasome-driven IL-1 beta release; THP-1 LPS/ATP IL-1B secretion, AlphaLISA, 16 h; active compounds read low; activity change, % at 57.5 µM; hit rate 4.7% among 360,000; in the data active = activity change below about -50%; inconclusive = mostly about -30% to -49%; also: % is scaled to controls: 0 for no effect and ±100 for the full control effect
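Secreted IL-1B measured by AlphaLISA bead assay after 16 h compound exposure of THP-1 cells; compounds (final up to 57.5 uM) added 1 h before LPS (250 ng/mL) and ATP (1.25 mM) stimulation; lower signal means less secretion.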
An asterisk follows results filed as active; u = inconclusive; x = no result shown; [ ] = remark or other dose. Only some compounds are listed: those with a hit (about 18% of all), similar ones and a draw of the others. Unless noted, calls follow the shape of the dose curve; as a rule, active = well fitted curve in the direction sought with a large enough effect; inconclusive = small, poorly fitted or top-dose-only effect, or another doubt; inactive = no such curve, though single readings can be large; an effect the other way counts as inactive or inconclusive.

SMILES | TGFb SMAD3 inh | TDP1 cell noCPT | TDP1 block | DT40 TDP1 CPT | HepG2 viability | IL1B secr inh
COc1ccc(N/C=C(/C(C)=O)c2ccccc2)cc1 | 1% | -15% | 7% | -7% | -1% | -84*
CCOC(=O)c1sc2ncn(/N=C/c3ccc(O)c(OC)c3)c(=O)c2c1C | 0% | -20% | -6% | -18% | 14% | -2
COc1ccccc1NC(=O)c1ccc(-c2ccc(Br)cc2)o1 | u | 5.8µM* | 1% | 7.3µM* | -39% | 23
N#C/C(=C\c1cccn1S(=O)(=O)c1cccc(C#N)c1)S(=O)(=O)c1ccc(F)cc1 | -14% | -25% | x | -28% | -16% | 0
CN(C)S(=O)(=O)c1cccc(NC(=O)CN2C(=O)NC(CCc3ccccc3)C2=O)c1 (stereo not drawn) | 4% | -23% | 8% | -17% | -11% | 32
Cn1c(=O)c2c(nc(CN3CCN(c4ccccc4)CC3)n2Cc2c(F)cccc2Cl)n(C)c1=O | 5% | 8.2µM* | -2% | 21µM* | -4% | 32
O=C(O)c1cc(N2CCCCC2)nc2ccccc12 | -12% | -17% | x | 0% | -18% | -4
CCc1cc(=O)oc2c(C)c(OC(C)C(=O)NCCCn3ccnc3)ccc12 (stereo not drawn) | 16% | 0% | 0% | -7% | 3% | 0
O=[N+]([O-])c1cccc(COc2ccc(CN3CCCCC3)cc2)c1 | 17% | 23µM* | x | 21µM* | -15% | -12
CSCC[C@@H](N)C(=O)O | x | -12% | 1% | -14% | x | x
CN(C(=O)c1c[nH]c2ccc(S(=O)(=O)Nc3cccc(C(F)(F)F)c3)cc2c1=O)C1CCCCC1 | -5% | -12% | -13% | -23% | -5% | x
COc1ccc(CNC(=O)COc2cc3c(c4oc(=O)cc(C)c24)CCC(C)(C)O3)cc1OC | -19% | 23µM* | x | 21µM* | -27% | u
CCOC(=O)c1cnc2c(C)cc(Cl)cc2c1N1CCN(C)CC1 | -2% | u | x | u | -7% | -64*
CCN(C(=O)/C=C/c1ccc2c(c1)OCO2)c1ccccc1 | u | u | 3% | u | 8% | -4
Cc1cc(/C=C2\SC(=O)N(C)C2=O)c(C)n1-c1ccc(O)cc1 | u | 21µM* | x | u | -64% | 6
CCCn1c(C(CO)Nc2nc(-c3cccc(Br)c3)cs2)nc2ccccc21 (stereo not drawn) | u | u | x | u | -113% | -57*
COc1ccc(NC(=O)CCn2c(=S)[nH]c3ccccc3c2=O)cc1OC | 11% | -1% | 2% | -9% | 12% | 0
CC(C)N(c1ccccc1)c1ccc(NC(=S)NCCN(C)C)cc1 | -24% | 21µM* | -2% | u | -13% | x
CCOc1ccc(CCNC(=O)c2c(C)oc3ncn(CC(C)C)c(=O)c23)cc1OCC | -9% | u | -3% | -28% | -25% | x
COc1ccc(S(=O)(=O)N2CCCCCC2)cc1C(=O)N(C)CC(=O)Nc1cc(C)ccc1C | 3% | -20% | 1% | u | 8% | -14
CN(C(=O)c1ccccc1C(=O)OCC(=O)Nc1ccc(S(N)(=O)=O)cc1)c1ccccc1 | 4% | -15% | -3% | -8% | 0% | -6
CSc1ccc(S(=O)(=O)N2CCC(C(=O)N3CCc4ccccc4C3)CC2)cc1 | u | u | 1% | u | 7% | -64*
Cc1ccc(Nc2nc(N)c([N+](=O)[O-])c(NCc3ccco3)n2)cc1 | u | u | 3% | u | -35% | -6
CC(C)(C)C(=O)[C@@H]1[C@@H]2C(=O)N(Cc3ccccc3)C(=O)[C@@H]2[C@H]2c3ccccc3C=CN12 | x | x | 71µM* | x | x | x
CN(C)CCNC(=O)c1c(CSc2ccc(Cl)cc2)noc1C(=O)NCc1ccccc1 | 0% | 16µM* | x | 18µM* | -10% | -4
SMILES | TGFb SMAD3 inh | TDP1 cell noCPT | TDP1 block | DT40 TDP1 CPT | HepG2 viability | IL1B secr inh
CC(C)(C)C(C(=O)NC1CCCC1)N1CCN(c2ncccc2C#N)CC1 (stereo not drawn) | x | u | x | 16µM* | x | 3
Cc1ccc(CN2CCc3nnc(C(C)NC(=O)c4cc(F)ccc4F)n3CC2)o1 (stereo not drawn) | x | -8% | x | 12% | x | x
O=c1c(-c2ccccc2)coc2c(CN3CCCCC3)c(O)ccc12 | 1% | -18% | x | -26% | -1% | -4
CCOc1cccc(N(C(=O)CCC(=O)Nc2cc(C)on2)C(C(=O)NC(C)(C)C)c2ccc(OC)cc2)c1 (stereo not drawn) | -12% | u | x | 29µM* | -6% | 10
CC(C)CCN1CCC(Cc2ccccc2)(NC(=O)c2ccccc2)C1=O (stereo not drawn) | -4% | u | 1% | u | -15% | -25
CC1=C(C(=O)N2CCOCC2)CC(CC(=O)NCCN2CCOCC2)C(=O)N1Cc1ccc(C(C)(C)C)cc1 (stereo not drawn) | 5% | -16% | x | 4% | -1% | 1
CCCCCCC1=Cc2cc(OC)c(OC)cc2C(C(C(C)=O)C(=O)OC)O1 (stereo not drawn) | x | x | 5%[21 µM] | x | x | x
COc1ccc(CC(=O)Nc2sc3c(c2C(=O)Nc2ccccc2)CCCCC3)cc1 | -26% | u | -9%[12.3 µM] | -69% | -26% | x
Cc1ccc(S(=O)(=O)N2CCCC2C(=O)Nc2nc3c(s2)CCCC3)cc1 (stereo not drawn) | 3% | 23µM* | 4% | u | -38% | -4
Cc1ccc(S(=O)(=O)Cc2ccc(C(=O)NCCc3ccc(Cl)cc3)o2)cc1 | u | 29µM* | -2% | 16µM* | -11% | x
CCCCn1nnnc1C(C1CC1)N1CCN(C/C=C/c2ccccc2)CC1 (stereo not drawn) | u | 16µM* | x | u | -5% | -20
C=C1CCN([C@@H](C)C(=O)NCc2ccc(OC)cc2)S(=O)(=O)c2ccccc21 | 4% | 0% | x | -22% | 1% | 28

High-throughput results (PubChem BioAssay)
